The source made the active and inactive calls. Calls follow the shape of the dose curve; as a rule, active = well fitted inhibition curve with a large enough effect; inconclusive = small, poorly fitted or top-dose-only effect; inactive = flat fitted curve, though single readings scatter.

For the assay, the target named is Luciferin 4-monooxygenase (Photinus pyralis) (UniProt P08659). Description: Primary firefly luciferase (FLuc) qHTS assay for identification of artifact compounds. (AID 1845220). Also: nearly all actives have a fitted effect of over 60% in size.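 As to activity change, negative = inhibition: plate controls were DMSO vehicle for no effect and no enzyme for full effect.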 Conditions: purified firefly luciferase, luminescence, 5 min; series mostly up to 54.1 µM; activity change, negative = inhibition: at the top concentration. A digest of the protocol:
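qHTS, 15 min compound preincubation with substrate (10 uM luciferin, 10 uM ATP) at RT, then 10 nM FLuc; 5 min; luminescence; % inhibition vs no-enzyme/DMSO controls, 4-parameter Hill fit.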
For the molecule `C=C1C(=O)OC2/C=C(\C)CC/C=C(\C(=O)O)CC/C=C(\C)CCC12` (configuration not stated), the “activity change, negative = inhibition” value was 0.712% (inactive).
On the same count and under the same terms, to `CNC(=O)c1ccc(Nc2ncc(C(F)(F)F)c(NCc3nccnc3N(C)S(C)(=O)=O)n2)cc1` belongs 1.83% (inactive); to `C=C1CC2C3(C)C(O)CC(=O)C(C)(C)C3C(OC(C)=O)C(OC(C)=O)C2(C)C2C(=O)OC(C)(C(=O)OC)C(=O)C12C` (configuration not stated), 1.7% [at 25.7 µM] (inactive).
Turning to `CCn1nnnc1NCc1ccc(C(C)C)cc1`, the “activity change, negative = inhibition” value is 4.12% (inactive).
In the case of `CNc1nc(Nc2cnn([C@H]3CCN(C4COC4)C[C@@H]3F)c2Cl)ncc1C(F)(F)F`, the call was inactive.
With `CC1=CC(=O)C2C(C)(C)CC(O)CC2(C)C1CO` (configuration not stated), the result was inactive.
Regarding `CCCn1cnc2c(NCc3ccccc3)nc(N[C@H](CC)CO)nc21`, the molecule was classed as inactive.
On the same count and under the same terms, then `CC1(C)C(=O)C(C)(C)c2cc(C(=O)Nc3ccc(C(=O)O)cc3)ccc21`, with “inactive”.
For the molecule `C=C1[C@H]2[C@H](O[C@@H]3O[C@H](COC(=O)/C=C/c4cc(OC)c(O)c(OC)c4)[C@@H](O)[C@H](O)[C@H]3O)OC=C(C(=O)O)[C@H]2C[C@@H]1O`, the “activity change, negative = inhibition” value is 1.83% [at 25.7 µM] (inactive).
Same read-out and setting: to `COC1C=C([C@@H]2CC=C3[C@@]4(C)C(CC[C@]32C)[C@@]2(C)C=CC(=O)C(C)(C)C2C[C@H]4OC(C)=O)C(=O)O1` (some centres not stated) belongs -1.85% [at 25.7 µM] (inactive).
Still for that read-out and setting: then `O=C1CC(c2ccc([N+](=O)[O-])cc2)=NN1c1ccccc1`, with -16.5% (inactive).
For `CC(=O)O[C@H](C[C@@H](C)[C@H]1C(=O)[C@H](O)[C@@]2(C)[C@@H]3CCC4C(C)(C)[C@@H](O[C@@H]5OC[C@H](O)[C@H](O)[C@H]5O)CC[C@@]45C[C@@]35CC[C@]12C)[C@@H]1OC1(C)C` (some centres not stated), the “outcome” value is “inactive [at 25.7 µM]”.

The record behind these values is PubChem BioAssay (NCATS).
